Data on six compounds can be found in PubChem BioAssay (NCATS).

The target in experiment [1] is Lysosomal acid glucosylceramidase (Homo sapiens) (UniProt P04062). Description: Glucocerebrosidase-p2 (AID 348; in the data active means potency below about 10 µM; further: potency means the concentration at half of the fitted maximal effect). The settings on record: purified GBA, blue fluorogenic substrate, 40 min. In short, it runs like this:
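Compounds titrated from 0.6 nM upwards against 0.2 nM enzyme in pH 5.9 citric acid/KH2PO4, taurocholate, tween-20; blue fluorogenic substrate 80 uM, 40 min room temperature, stopped and read Ex 365/Em 440 for AC50.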

Experiment [2] in a line: AP1 Signaling Pathway (AID 357; active means well fitted curve in either direction with a large enough effect, not every such curve was filed as active;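 further: ME-180 reporter cells stimulated with EGF at its EC50 level; on the % scale 0 is the no-effect control and ±100 the full control effect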). To be noted: ME-180 AP-1-bla reporter, EGF-induced, beta-lactamase ratio, 5 h; at 7.69 µM (top of the series) unless noted. An outline of the steps:
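Read-out was the 460nm/530nm emission ratio (excitation 405nm) after CCF4 loading for 2.5 hours at room temperature. Cells carried an AP-1-driven beta-lactamase reporter, were stimulated with EC50 EGF plus compound for 5 hours, and AC50 values came from titrations.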

The target of experiment [3] is Cytochrome P450 1A2 (Homo sapiens) (UniProt P05177). Description: p450-cyp1a2 (AID 410; calls by dose curve; further: potency means the concentration at half of the fitted maximal effect). The settings on record: recombinant CYP1A2, luciferin-ME demethylation, luminescence; series mostly up to 57 µM. An outline of the steps: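 Inhibition was calculated relative to 57 uM furafylline (full inhibition). The reaction used human CYP1A2 at 20nM with Luciferin-ME at its Km, 100uM, driven by an NADPH-regenerating system for 60 min at room temperature.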

Experiment [4] is described as follows: NFAT Signaling Pathway (AID 444; active means well fitted curve in either direction with a large enough effect, not every such curve was filed as active;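 further: carbachol stimulus at about its EC50 of 1 µM final; on the % scale 0 is the no-effect control and ±100 the full control effect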). The settings on record: Jurkat NFAT-bla M1, carbachol, beta-lactamase ratio, 5 h; at 7.69 µM (top of the series) unless noted. An outline of the steps:
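Jurkat cells carrying an NFAT-driven β-lactamase reporter and co-transfected muscarinic M1 receptor were treated with compound plus carbachol (1 uM final, an EC50 level) for 5 h at 37 °C. CCF4 loading followed for 1 h at RT; 460/530 nm ratio gave %activity.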

Experiment [5] can be described thus: Stat Signaling Pathway (AID 446; active means well fitted curve in either direction with a large enough effect, not every such curve was filed as active;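 further: ME-180 cervical cancer cells given 40 pM IL-6 alongside compound; SIE-controlled beta-lactamase reporter measured as 460/530 nm FRET emission ratio; on the % scale 0 is the no-effect control and ±100 the full control effect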). The settings on record: ME-180 (cervical carcinoma) SIE beta-lactamase reporter, IL-6 stimulated, 5 h; at 7.69 µM (top of the series) unless noted. In short, it runs like this:
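ME-180 cells carrying a SIE-driven beta-lactamase reporter are stimulated with 40 pM IL-6 for 5 h at 37C in the presence of compound. The 460/530 nm FRET substrate ratio is read after 2.5 h at RT. Data are normalised to 300 pM IL-6 and to 125 nM JAK inhibitor controls.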

The target of experiment [6] is Glucocorticoid receptor (Homo sapiens) (UniProt P04150). The experiment can be described thus: GR-GFP Redistribution (AID 450;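 active means compounds whose dose series gives a full or clear partial fitted curve of increased nuclear translocation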; further: potency means the concentration at half of the fitted maximal effect). To be noted: U2OS GR-GFP nuclear translocation, laser cytometry, 2 h.
The target is the same in experiment [7]. Description: GR-EFC Redistribution (AID 451; calls by dose curve; further: potency means the concentration at half of the fitted maximal effect). To be noted: CHO-K1 GR-EFC translocation, beta-gal luminescence, 2 h. An outline of the steps: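 CHO-K1 cells stably expressing nuclear-localized β-gal enzyme acceptor and GR fused C-terminally to the enzyme donor fragment; ligand-driven nuclear translocation restores β-gal by complementation. Compounds titrated up to 46 uM final, 2 h at 37 °C; luminescence read.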

Experiment [8] has as its target Mitogen-activated protein kinase 10 (Mus musculus) (UniProt Q61831). Description: JNK3 AlphaScreen Assay (AID 530; active means well fitted curve in either direction with a large enough effect, not every such curve was filed as active;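 further: kinase came from lysate of stimulated human HepG2 cells; signal reports phosphorylation of biotinylated GST-cJun 1-79 at Ser73 with 10 µM ATP; on the % scale 0 is the no-effect control and ±100 the full control effect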). The settings on record: JNK3 lysate, c-Jun phosphorylation; series mostly up to 57.1 µM. In short, it runs like this:
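JNK3 came from HepG2 lysates pre-activated with IL-1beta and TNF-alpha and phosphorylated biotinylated GST-cJun (1-79) at 10 uM ATP, pH 7.6, room temperature. Compounds were titrated. AlphaScreen signal used anti-phospho-cJun (Ser73) antibody.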
(In Alpha technology, singlet oxygen from a donor bead excites a nearby acceptor bead.)

Experiment [9] concerns the target 3',5'-cyclic-AMP phosphodiesterase 4B (Homo sapiens) (UniProt Q07343). Description: qHTS Assay for Inhibitors of PDE-IV (AID 607; active means well fitted activation curve with a large enough effect in the main read-out, with a control signal flat, not every such curve was filed as active; further: % of control where 0% means no effect). The settings on record: HEK293 ACTOne CNG channel cells, membrane potential fluorescence; series mostly up to 22.9 µM. In short, it runs like this:
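HEK293 ACTOne cells with CNG channel (1000/well), endogenous PDE4; membrane potential dye, compounds up to 22.9 uM final. Fluorescence Ex 535/Em 590; RO 20-1724 (100 uM final) as reference.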
(In qHTS, concentration-response curves come from the screen itself.)

In experiment [10] the target is Dual specificity protein kinase CLK4 (Homo sapiens) (UniProt Q9HAZ1). Description: qHTS Assay for Inhibitors of CDC-like Kinase 4 (Kinase-Glo Assay) (AID 1770). Further: on the % scale 0 is the no-effect control and ±100 the full control effect; nearly all actives have a fitted effect of over 65% in size. The settings on record: recombinant Clk4, Kinase-Glo ATP depletion luminescence; series mostly up to 66.7 µM. In short, it runs like this:
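Recombinant human Clk4 (25 nM) phosphorylated RS repeat peptide (100 uM) with 1 uM ATP in Tris pH 7.5/MgCl2/EGTA/DTT/Triton buffer for 4.5 h at room temperature. Residual ATP was quantified by Kinase-Glo luciferase luminescence.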

For experiment [11] the target is unchanged. The experiment can be described thus: qHTS Assay for Inhibitors of CDC-like Kinase 4 (ADP-Glo Assay) (AID 1771). Further: on the % scale 0 is the no-effect control and ±100 the full control effect; nearly all actives have a fitted effect of over 70% in size. To be noted: recombinant CLK4, ADP-Glo luminescence; series mostly up to 80 µM. In short, it runs like this: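 Kinase reaction: Clk4 at 25 nM, RS repeat peptide substrate at 100 uM, ATP at 1 uM, 1 hr, room temperature. Product ADP detected as luciferase signal via ADP-Glo.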

Experiment [12] shares this target. The experiment can be described thus: qHTS Assay for Inhibitors of CDC-like Kinase 4 (ADP-FP Assay) (AID 1795). Further: on the % scale 0 is the no-effect control and ±100 the full control effect; nearly all actives have a fitted effect of over 60% in size. To be noted: Transcreener ADP fluorescence polarization; series mostly up to 50 µM. An outline of the steps:
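Recombinant human Clk4 (6.25 nM) phosphorylated RS repeat peptide (100 uM) with 1 uM ATP in Tris pH 7.5/MgCl2/EGTA/DTT/Triton buffer for one hour. ADP was quantified by Transcreener competitive fluorescence polarization against an ADP calibration curve.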

In experiment [13] the target is Ubiquitin carboxyl-terminal hydrolase 1 (Homo sapiens) (UniProt O94782). The experiment can be described thus: Inhibitors of USP1/UAF1: Pilot qHTS (AID 504865).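 Further: rhodamine fluorescence freed from ubiquitin-rhodamine substrate followed over time; top concentration of the series differs between compounds; on the % scale 0 is the no-effect control and ±100 the full control effect; nearly all actives have a fitted effect of over 35% in size.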 The settings on record: purified USP1/UAF1, Ub-rhodamine cleavage fluorescence; series mostly up to 54.9 µM. In short, it runs like this:
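USP1/UAF1 complex (1nM) preincubated with compound 15 min at room temperature, then Ub-Rho substrate (150nM final) added. Fluorescence read kinetically at 480/540 nm, 6 reads every 60 seconds. Buffer: 50mM HEPES pH 7.8, 0.5mM EDTA, 0.1 mg/ml BSA, 1mM TCEP, 0.01% Tween-20.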

Experiment [14] is described as follows: Primary qHTS for small molecule stabilizers of the endoplasmic reticulum resident proteome: Secreted ER Calcium Modulated Protein (SERCaMP) assay (AID 1508630). Further: on the % scale 0 is the no-effect control and ±100 the full control effect. To be noted: SH-SY5Y GLuc-SERCaMP (Gaussia luciferase released on ER calcium loss) secretion, thapsigargin, luminescence; series mostly up to 38.4 µM. In short, it runs like this:
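GLuc-SERCaMP-expressing SH-SY5Y cells, pretreated 16 h with compound, are challenged with thapsigargin to empty ER calcium stores; after 4 h, coelenterazine is added directly to the medium and luminescence is imaged.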

Experiment [15] addresses Cytochrome P450 3A4 (Homo sapiens) (UniProt P08684). Description: qHTS Assay for Activators of Cytochrome P450 3A4 (AID 885). Further: nearly all actives have a fitted effect of over 65% in size. To be noted: recombinant CYP3A4, Luciferin-PPXE luminescence, 60 min; series mostly up to 57.1 µM. An outline of the steps:
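Human CYP3A4 (20 nM) with Luciferin-PPXE at 25 uM (its KM) in 200 mM KPO4; 10 min compound preincubation, then NADPH regeneration and 60 min reaction at RT. Luciferin read by luminescence; normalized to 57 uM ketoconazole full inhibition.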

Experiment [16] has as its target Rap guanine nucleotide exchange factor 3 (Homo sapiens) (UniProt O95398). Description: Confirmatory qHTS for agonist of cAMP-regulated guanine nucleotide exchange factor 3 (EPAC1) (AID 1645881).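 Further: EPAC1 catalysed release of BODIPY-GDP from Rap1B seen as fluorescence loss; 100% = effect of cAMP agonist control; nearly all actives have a fitted effect of over 75% in size.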 To be noted: EPAC1 Rap1B BODIPY-GDP exchange fluorescence; series mostly up to 154 µM.

Molecules are shown by their SMILES. Values without a mark were called inactive. Results filed as inconclusive are left out. Calls of active or inactive are those of the source. Unless noted, the call rests on the fitted dose curve; in most records, active means well fitted curve in the direction sought with a large enough effect; inconclusive means small, poorly fitted or top-dose-only effect, or another doubt; inactive means no such curve, though single readings can be large; an effect the other way counts as inactive or inconclusive.

Sequence of Dual specificity protein kinase CLK4 (Homo sapiens) (Q9HAZ1 whole entry, looked up): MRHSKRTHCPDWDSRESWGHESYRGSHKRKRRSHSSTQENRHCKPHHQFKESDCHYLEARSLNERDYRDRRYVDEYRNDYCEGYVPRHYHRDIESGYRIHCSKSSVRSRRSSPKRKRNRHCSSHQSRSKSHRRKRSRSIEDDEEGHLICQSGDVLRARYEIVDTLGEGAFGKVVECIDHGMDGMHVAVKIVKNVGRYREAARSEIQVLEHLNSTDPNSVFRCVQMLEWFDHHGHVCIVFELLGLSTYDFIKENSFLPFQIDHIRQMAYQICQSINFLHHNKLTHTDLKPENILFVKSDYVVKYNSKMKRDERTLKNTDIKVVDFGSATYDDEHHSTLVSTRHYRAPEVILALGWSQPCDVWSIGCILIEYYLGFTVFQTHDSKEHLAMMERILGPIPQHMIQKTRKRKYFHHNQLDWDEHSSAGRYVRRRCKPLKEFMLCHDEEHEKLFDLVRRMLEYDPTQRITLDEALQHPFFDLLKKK
Sequence of Glucocorticoid receptor (Homo sapiens) (P04150 whole entry, looked up, the tested form may be a part): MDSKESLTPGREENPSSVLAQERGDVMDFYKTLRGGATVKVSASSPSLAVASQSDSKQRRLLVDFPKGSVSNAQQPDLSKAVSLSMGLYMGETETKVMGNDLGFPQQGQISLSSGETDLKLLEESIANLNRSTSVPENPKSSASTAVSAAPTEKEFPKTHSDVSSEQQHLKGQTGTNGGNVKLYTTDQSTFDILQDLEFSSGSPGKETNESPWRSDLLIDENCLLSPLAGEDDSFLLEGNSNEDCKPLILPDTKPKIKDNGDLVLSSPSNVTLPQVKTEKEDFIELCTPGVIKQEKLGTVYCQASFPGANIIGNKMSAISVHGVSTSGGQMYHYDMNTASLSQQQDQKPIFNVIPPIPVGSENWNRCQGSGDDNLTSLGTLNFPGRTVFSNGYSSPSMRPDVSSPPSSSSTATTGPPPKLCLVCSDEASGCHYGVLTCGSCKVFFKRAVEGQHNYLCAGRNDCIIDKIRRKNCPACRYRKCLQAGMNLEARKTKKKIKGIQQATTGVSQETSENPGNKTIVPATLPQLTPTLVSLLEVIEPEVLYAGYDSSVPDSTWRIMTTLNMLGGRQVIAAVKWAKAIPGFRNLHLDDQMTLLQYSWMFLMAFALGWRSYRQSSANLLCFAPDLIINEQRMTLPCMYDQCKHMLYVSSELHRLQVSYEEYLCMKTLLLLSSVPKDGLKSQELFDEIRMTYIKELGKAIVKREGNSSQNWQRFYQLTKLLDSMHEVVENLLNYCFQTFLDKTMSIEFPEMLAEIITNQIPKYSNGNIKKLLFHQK
Sequence of Ubiquitin carboxyl-terminal hydrolase 1 (Homo sapiens) (O94782 whole entry, looked up): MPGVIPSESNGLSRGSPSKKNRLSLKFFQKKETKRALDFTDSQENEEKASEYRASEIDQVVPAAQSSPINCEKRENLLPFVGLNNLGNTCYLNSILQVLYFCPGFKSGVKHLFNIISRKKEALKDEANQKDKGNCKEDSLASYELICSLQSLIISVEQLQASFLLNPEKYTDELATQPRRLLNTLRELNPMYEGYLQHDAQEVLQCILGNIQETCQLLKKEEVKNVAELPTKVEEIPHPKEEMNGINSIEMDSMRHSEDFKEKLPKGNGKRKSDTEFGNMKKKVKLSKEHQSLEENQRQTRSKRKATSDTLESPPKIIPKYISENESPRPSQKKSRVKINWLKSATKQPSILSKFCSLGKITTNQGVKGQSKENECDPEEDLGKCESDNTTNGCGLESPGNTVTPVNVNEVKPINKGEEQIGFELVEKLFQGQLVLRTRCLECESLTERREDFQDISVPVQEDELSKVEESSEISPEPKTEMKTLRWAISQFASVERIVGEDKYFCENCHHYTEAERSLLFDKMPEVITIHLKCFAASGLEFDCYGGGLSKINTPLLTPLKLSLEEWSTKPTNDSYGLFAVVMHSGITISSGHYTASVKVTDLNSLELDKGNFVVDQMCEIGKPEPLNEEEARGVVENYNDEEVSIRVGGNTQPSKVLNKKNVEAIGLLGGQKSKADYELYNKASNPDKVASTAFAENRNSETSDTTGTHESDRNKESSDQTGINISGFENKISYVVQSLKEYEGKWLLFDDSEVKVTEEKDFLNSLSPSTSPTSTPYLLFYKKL
Sequence of Cytochrome P450 1A2 (Homo sapiens) (P05177 whole entry, looked up): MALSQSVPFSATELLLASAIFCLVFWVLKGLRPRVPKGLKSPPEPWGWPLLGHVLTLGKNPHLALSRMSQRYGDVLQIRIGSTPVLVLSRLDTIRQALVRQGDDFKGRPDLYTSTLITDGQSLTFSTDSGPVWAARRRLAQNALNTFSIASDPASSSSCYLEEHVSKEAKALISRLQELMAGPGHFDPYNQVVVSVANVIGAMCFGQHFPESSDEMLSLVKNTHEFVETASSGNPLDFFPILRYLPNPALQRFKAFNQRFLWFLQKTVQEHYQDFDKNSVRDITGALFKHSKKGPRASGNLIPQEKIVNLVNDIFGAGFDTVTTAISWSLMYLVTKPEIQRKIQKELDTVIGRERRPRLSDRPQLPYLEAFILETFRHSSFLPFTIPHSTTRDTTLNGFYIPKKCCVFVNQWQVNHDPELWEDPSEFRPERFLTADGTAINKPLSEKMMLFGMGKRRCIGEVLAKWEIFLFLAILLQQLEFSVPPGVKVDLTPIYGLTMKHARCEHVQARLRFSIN
Sequence of 3',5'-cyclic-AMP phosphodiesterase 4B (Homo sapiens) (Q07343 whole entry, looked up): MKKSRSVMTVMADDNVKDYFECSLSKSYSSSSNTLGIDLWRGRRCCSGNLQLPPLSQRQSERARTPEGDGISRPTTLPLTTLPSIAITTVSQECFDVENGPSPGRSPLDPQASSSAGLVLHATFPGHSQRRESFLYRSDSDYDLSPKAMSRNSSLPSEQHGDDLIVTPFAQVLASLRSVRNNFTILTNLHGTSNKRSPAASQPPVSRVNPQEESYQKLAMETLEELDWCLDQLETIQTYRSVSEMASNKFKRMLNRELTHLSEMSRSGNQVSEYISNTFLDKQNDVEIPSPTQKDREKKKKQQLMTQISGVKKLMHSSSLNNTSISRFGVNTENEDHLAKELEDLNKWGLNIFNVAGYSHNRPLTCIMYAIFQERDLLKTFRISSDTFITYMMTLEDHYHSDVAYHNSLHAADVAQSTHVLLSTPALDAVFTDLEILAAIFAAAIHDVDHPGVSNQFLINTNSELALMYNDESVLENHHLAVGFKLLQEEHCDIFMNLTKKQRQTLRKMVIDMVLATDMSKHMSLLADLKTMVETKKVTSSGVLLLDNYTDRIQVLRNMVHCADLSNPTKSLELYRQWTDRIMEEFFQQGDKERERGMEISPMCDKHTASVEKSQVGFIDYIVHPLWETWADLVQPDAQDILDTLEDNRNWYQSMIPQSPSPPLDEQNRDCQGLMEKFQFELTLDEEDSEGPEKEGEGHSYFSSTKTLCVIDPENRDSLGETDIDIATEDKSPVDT
Sequence of Lysosomal acid glucosylceramidase (Homo sapiens) (P04062 whole entry, looked up): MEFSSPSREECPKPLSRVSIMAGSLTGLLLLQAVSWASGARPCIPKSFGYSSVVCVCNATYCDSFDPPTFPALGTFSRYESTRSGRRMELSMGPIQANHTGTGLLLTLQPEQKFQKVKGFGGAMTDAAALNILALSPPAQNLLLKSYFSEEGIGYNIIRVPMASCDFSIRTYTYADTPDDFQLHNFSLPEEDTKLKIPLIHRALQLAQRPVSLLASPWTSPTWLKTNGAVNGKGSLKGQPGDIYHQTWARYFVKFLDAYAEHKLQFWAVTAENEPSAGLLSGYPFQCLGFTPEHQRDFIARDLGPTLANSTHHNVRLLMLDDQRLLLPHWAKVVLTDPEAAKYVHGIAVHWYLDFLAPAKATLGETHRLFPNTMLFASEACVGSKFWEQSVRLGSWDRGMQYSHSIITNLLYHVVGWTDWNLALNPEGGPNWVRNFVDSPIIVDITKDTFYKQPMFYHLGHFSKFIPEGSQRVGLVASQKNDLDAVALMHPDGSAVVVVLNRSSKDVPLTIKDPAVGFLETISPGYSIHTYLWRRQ
Sequence of Cytochrome P450 3A4 (Homo sapiens) (P08684 whole entry, looked up): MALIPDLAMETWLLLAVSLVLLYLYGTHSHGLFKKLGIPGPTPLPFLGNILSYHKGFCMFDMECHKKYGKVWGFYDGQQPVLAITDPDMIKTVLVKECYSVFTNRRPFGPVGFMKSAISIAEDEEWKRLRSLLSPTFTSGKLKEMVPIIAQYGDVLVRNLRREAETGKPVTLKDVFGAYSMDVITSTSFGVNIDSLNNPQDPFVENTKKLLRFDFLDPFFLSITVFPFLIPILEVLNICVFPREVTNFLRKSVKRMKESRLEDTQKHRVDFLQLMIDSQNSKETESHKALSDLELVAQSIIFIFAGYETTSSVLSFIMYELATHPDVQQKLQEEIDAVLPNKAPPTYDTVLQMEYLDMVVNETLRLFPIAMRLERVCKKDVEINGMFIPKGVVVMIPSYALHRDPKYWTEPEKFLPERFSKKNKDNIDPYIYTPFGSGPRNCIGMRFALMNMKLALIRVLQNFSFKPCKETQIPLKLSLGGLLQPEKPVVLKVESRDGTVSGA

For the compound `CN(C)C(=O)c1ccc(-c2nccc(N(C)Cc3ccco3)n2)cc1`, the Potency is more than 11.4 µM in experiment [1], 12.6 µM (active) in experiment [3], more than 46 µM in experiment [6] and more than 46 µM in experiment [7]. In addition, the results for the activity change, negative = inhibition in experiment [2] and in experiment [4] were -6.22% and -2.09%, respectively. In [5], the activity, negative = inhibition is 4.76%. The Potency entry in [8], in [9], in experiment [10], in [11], in [12] and in experiment [13] was “inactive” in each case. Further, the result in experiment [14] was inactive.
For the compound `COCCn1c(=O)c(-c2cc(F)cc(F)c2)nc2cnc(N(C)C)nc21`, the Potency in experiment [1] was more than 11.4 µM; in experiment [3], 5.01 µM (active); in [6] it was more than 9.22 µM; in experiment [7], more than 46 µM. Also, the activity change, negative = inhibition in [2] was 3.27%; in experiment [4], -6.48%. Moreover, the activity, negative = inhibition in experiment [5] was -2%. Besides, the Potency entry in experiment [8], in experiment [9], in experiment [10], in [11], in [12] and in experiment [13] was “inactive” throughout. Further, the outcome in [14] was inactive.
Regarding `O=C(c1csnn1)N1CCC2(CC1)CN(c1cccc(-c3ccccc3)c1)C2`, the activity change, negative = inhibition is -15.1% in [2] and -11.3% in experiment [4]. Also, the Potency in [3] was 12.6 µM (active); in [7] it was more than 46 µM. Also, the Potency entry in [8], in experiment [9], in experiment [15] and in experiment [16] was “inactive” each time. For the same compound, the result in [14] was inactive.
Turning to `CN(C)c1ncc2nc(-c3cc(F)cc(F)c3)c(=O)n(-c3ccccc3)c2n1`, the Potency in experiment [1] is more than 11.4 µM; in experiment [3], 0.316 µM (active); in experiment [6], more than 9.22 µM; in experiment [7], more than 46 µM. Moreover, the activity change, negative = inhibition in [2] is -8.03%; in experiment [4], 9.84%. Besides, the activity, negative = inhibition in experiment [5] was 12.5%. Further, the Potency entry in [8], in experiment [9], in experiment [10], in [11], in [12] and in experiment [13] was “inactive” each time. Moreover, in experiment [14], the outcome was inactive.
In the case of `CCNc1ncc2nc(-c3cn(C)c4ccccc34)c(=O)n(C[C@H]3CCCO3)c2n1`, the Potency in experiment [1] was more than 11.4 µM; in experiment [3], 10 µM (active); in [6], more than 9.22 µM; in [7], more than 46 µM. Besides, the figures for the activity change, negative = inhibition in [2] and in [4] were -16.7% and 16.3%, respectively. In [5], the activity, negative = inhibition was 9.05%. Moreover, the Potency entry in experiment [8], in experiment [10], in experiment [11], in experiment [12] and in experiment [13] was “inactive” each time. In experiment [14], the result was inactive.
Turning to `Cn1c(=O)c(-c2ccc(Cl)cc2)nc2cnc(OCc3ccccc3)nc21`, the Potency in [1] is more than 11.4 µM; in experiment [3], 0.794 µM (active); in experiment [6], more than 9.22 µM; in experiment [7], more than 46 µM. For the same compound, the activity change, negative = inhibition is -12.6% in [2] and -7.07% in experiment [4]. The activity, negative = inhibition in experiment [5] is -4.02%. The Potency result in experiment [8], in experiment [9], in [10], in experiment [11], in experiment [12] and in experiment [13] was “inactive” throughout. The outcome in [14] was inactive.
